Measurements taken from PubChem BioAssay (NCATS).
Where “and” joins values, the source holds several entries; their conditions need not be identical. Equal entries are not always repeated. Inconclusive results are not listed. Calls of active or inactive are those of the source. Unless noted, the call rests on the fitted dose curve; in most records, active means well fitted curve in the direction sought with a large enough effect; inconclusive means small, poorly fitted or top-dose-only effect, or another doubt; inactive means no such curve, though single readings can be large; an effect the other way counts as inactive or inconclusive.

Legend:
[1] = Cell Viability - MRC5 (AID 434; calls by dose curve;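 further: potency means the concentration at half of the fitted maximal effect; cells exposed to compound for 40 hours at 37 °C; potency reflects cytotoxicity seen as loss of intracellular ATP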); details: MRC5 lung fibroblast viability, qHTS
Outline: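 ATP luminescence read-out (CellTiter-Glo, 20 min RT) after 40 hr, 37 °C compound exposure of 1500 MRC5 cells/well. Data normalized to DMSO (basal) and 100 uM tamoxifen (100% inhibition); AC50 from standard Hill equation.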

[2] = target: Mitogen-activated protein kinase 10 (Mus musculus) (UniProt Q61831); experiment: JNK3 AlphaScreen Assay (AID 530; active means well fitted curve in either direction with a large enough effect, not every such curve was filed as active;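 further: kinase came from lysate of stimulated human HepG2 cells; signal reports phosphorylation of biotinylated GST-cJun 1-79 at Ser73 with 10 µM ATP; on the % scale 0 is the no-effect control and ±100 the full control effect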); details: JNK3 lysate, c-Jun phosphorylation; series mostly up to 57.1 µM
Outline: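 Activity was read by AlphaScreen after JNK3-containing HepG2 lysate (cytokine pre-activated) phosphorylated biotinylated GST-cJun with 10 uM ATP at room temperature. Phospho-Ser73 cJun antibody with Protein-A acceptor beads provided detection.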

[3] = Cell Viability - HUV-EC-C (AID 542); details: HUV-EC-C endothelial cell viability, qHTS; series mostly up to 92.2 µM;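 further: cells exposed to compound for 40 hours; on the % scale 0 is the no-effect control and ±100 the full control effect; nearly all actives have a fitted effect of over 35% in size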
Outline: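 Cells were seeded at 1000 per well and incubated 5 hr at 37 °C before compound addition. After 40 hr at 37 °C, CellTiter-Glo reagent was added for 20 min and luminescence read. AC50 values came from Hill-equation modelling.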

[4] = Cell Viability - Mesenchymal (AID 546); details: mesenchymal cells viability, qHTS; series mostly up to 91.7 µM;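 further: cells exposed to compound for 40 hours before reading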
Outline: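 Human renal mesenchymal cells (glomerulus-derived), 1000 cells/well, 5 hr 37 °C pre-incubation; compound 40 hr, 37 °C; CellTiter-Glo, 20 min RT; luminescence; AC50 via Hill equation.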

[5] = Cellular Toxicity (caspase-3) HepG2 (AID 654); details: HepG2 caspase-3 activation, luminescence, 0% = DMSO only, 100% = tamoxifen; series mostly up to 92.2 µM;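 further: cells exposed to compound for 16 hours before reading; 0% = DMSO alone and 100% = caspase signal from 100 µM tamoxifen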
Outline: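 Caspase 3/7 activation in HepG2 is measured as rising luminescence after a 16 hr treatment at 37 °C. Values are scaled between DMSO basal and 100 uM tamoxifen, and AC50 is fitted with the Hill equation.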

[6] = Cellular Toxicity (caspase-3) Jurkat (AID 655); details: Jurkat caspase-3 activation, luminescence; caspase-3 activation: at 92.2 µM (top of the series), DMSO = 0%, tamoxifen = 100%;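 further: cells exposed to compound for 16 h at 37 °C before reading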
Outline: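 Jurkat cells (5000/well) in complete medium exposed 16 h at 37 C; caspase-3/7 activity read by Caspase-Glo luminescence after 20 min at room temperature. Normalized to DMSO and 100 uM tamoxifen; AC50 from Hill fits.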

[7] = Cellular Toxicity (caspase-3) BJ (AID 658); details: BJ fibroblasts, luminescence, normalized: DMSO 0%, staurosporine 100%; series mostly up to 91.7 µM
Outline: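 qHTS, BJ fibroblasts, 1000 cells/well; 5 hr preincubation, 16 hr compound, 37 °C; Caspase-Glo 3/7 reagent, 1 hr RT; luminescence. DMSO = 0%, 10 uM staurosporine = 100%. Hill-equation AC50.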

[8] = Cellular Toxicity (caspase-3) SK-N-SH (AID 661); details: SK-N-SH caspase-3 activation, qHTS; series mostly up to 91.7 µM
Outline: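 Cells were seeded and incubated 5 hr at 37 °C, dosed with compound over a concentration range for 16 hr, then given Caspase-Glo 3/7 reagent for 1 hr at room temperature before luminescence reading.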

[9] = Cellular Toxicity (caspase-3) H-4-II-E (AID 663); details: H-4-II-E rat hepatoma; Potency: caspase-3 activation; series mostly up to 92.2 µM;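 further: cells exposed to compound for 16 hr before readout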
Outline: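 H-4-II-E rat hepatoma, 1500 cells/well, 5 hr settle at 37 °C; compound 16 hr, 37 °C, complete medium; Caspase-Glo 3/7, 20 min RT; luminescence. DMSO = 0%, 100 uM tamoxifen = 100%; Hill-equation AC50.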

[10] = Cellular Toxicity (caspase-3) Hek293 (AID 664); details: HEK293 caspase-3 activation, DMSO = 0%, 100 µM tamoxifen = 100%; at 92.2 µM (top of the series);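 further: cells exposed to compound for 16 h at 37 °C before readout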
Outline: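 qHTS, HEK293 (human embryonic kidney), 16 h cpd exposure in complete medium. Caspase-3/7 activation = luminescence increase; normalized to DMSO/100 uM tamoxifen; Hill-fit AC50.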

[11] = Cellular Toxicity (caspase-3) N2a (AID 665); details: N2a cells, luminescence, normalized: DMSO 0%, 10 µM staurosporine 100%; series mostly up to 92.2 µM;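 further: compound exposure lasted 16 h at 37 °C before readout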
Outline: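 Caspase-3/7 activation, measured as increased luminescence from aminoluciferin release, is quantified in mouse N2a cells exposed to compounds for 16 h. Values are normalized to DMSO and 10 uM staurosporine, with AC50 derived by Hill modelling.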

[12] = Cellular Toxicity (caspase-3) Renal Proximal Tubule (AID 667); details: renal proximal tubule cells; series mostly up to 91.7 µM;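 further: cells exposed to compound for 16 hours at 37 °C before detection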
Outline: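 Freshly isolated primary rat kidney proximal tubule cells, 1000/well, treated 16 hr at 37 °C, then Caspase-Glo 3/7 luminescence after 1 hr. Normalized to DMSO and 10 uM staurosporine; AC50 from Hill fit.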

[13] = MultiTox-Fluor Cytotoxicity Assay - LYMP1-003 - Live Cells (AID 962); details: LYMP1-003 lymphoblastoid cells, MultiTox-Fluor live-cell protease fluorescence; series mostly up to 92.2 µM;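 further: cells exposed to compound for 16 hours at 37 °C; 0% = DMSO only and full loss = 92 µM tetraoctylammonium bromide; cytotoxic hits lower the live-cell protease signal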
Outline: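 Acute cytotoxicity is scored as a drop in live-cell protease activity in human lymphoblastoid LYMP1-003 cells after 16 hr compound exposure at 37 C. AC50 values come from Hill-equation modelling of concentration-response data.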

[14] = Cell Viability - LYMP2-013 (AID 970); details: LYMP2-013 lymphoblastoid cells viability; series mostly up to 92.2 µM;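 further: cells exposed to compound for 24 h at 37 °C; 0% = DMSO only and full inhibition = tetraoctylammonium bromide control; nearly all actives have a fitted effect of over 55% in size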
Outline: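 Cytotoxicity is scored as a concentration-dependent drop in intracellular ATP in human lymphoblastoid cells after 24 hr compound exposure at 37 C. ATP is quantified by luciferase luminescence, and AC50 values come from Hill-equation modeling.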

[15] = target: Peroxisome proliferator-activated receptor gamma (Homo sapiens) (UniProt P37231); experiment: qHTS assay for small molecule agonists of peroxisome proliferator-activated receptor gamma signaling (AID 588536; active means well fitted curve in the direction sought with a large enough effect in the signal ratio, with a control signal flat, not every such curve was filed as active; the % refers to the signal ratio;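 further: 0% = DMSO basal wells and 100% = rosiglitazone at 2 µM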); details: HEK293 PPARg-UAS-bla, beta-lactamase ratio, 16 h, percent of rosiglitazone response, DMSO as zero; series mostly up to 76.7 µM
Outline: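 This is an agonist-mode beta-lactamase reporter assay in HEK293 PPAR-gamma-UAS-bla cells with 1% charcoal/dextran FBS. Compound titrations ran 16 h at 37 C before CCF4 detection. EC50 and efficacy are Hill fits scaled to 2 uM rosiglitazone (100%) and DMSO basal.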

[16] = qHTS assay for environmental chemicals that activate the Aryl hydrocarbon Receptor (AhR) signaling pathway (AID 651777); details: 1A2-DRE human hepatoma cells, luciferase, 24 h; activation: hits give high values; further: % of control where 0% means no effect; nearly all actives have a fitted effect of over 15% in size
Outline: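 AhR activation is scored as a rise in luciferase from a stable DRE–CYP1A2 promoter construct in human hepatoma cells. Treatment lasts 24 hr at 37 C; detection uses One-Glo after 30 min at room temperature.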

[17] = qHTS assay for cell viability of HEK293 cells (AID 743288); details: ATP luminescence (CellTiter-Glo), 18 h, hits give low values; further: on the % scale 0 is the no-effect control and ±100 the full control effect; nearly all actives have a fitted effect of over 50% in size
Outline: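 Steps: plate 2,000 parental HEK293 cells per well; incubate ≥5 h, 37 C; add compounds in DMSO; incubate 18 h, 37 C; add CellTiter-Glo; wait 30 min at room temperature; read luminescence.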

[18] = qHTS assay for cell viability of the p53RE-bla HCT-116 cell line (AID 743292); details: p53RE-bla HCT-116 viability, ATP luminescence, 16 h; series mostly up to 95 µM; further: on the % scale 0 is the no-effect control and ±100 the full control effect; nearly all actives have a fitted effect of over 55% in size
Outline: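 Quantitative high-throughput format: compounds in DMSO were pinned onto p53RE-bla HCT-116 cells (4,000/well) and incubated 16 h at 37 C. Total intracellular ATP, read by CellTiter-Glo luminescence, reflects viable cell number.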

[19] = target: Nuclear receptor subfamily 1 group I member 2 (Rattus norvegicus) (UniProt Q9R1A7); experiment: qHTS assay for small molecule activators of the rat pregnane X receptor (rPXR) signaling pathway (AID 651751; call rule not given here; further: 0% is about no effect); details: rPXR reporter cells, luciferase (One-Glo), 24 h
[20] = MultiTox-Fluor Cytotoxicity Assay - LYMP1-003 - Dead Cells (AID 961); details: LYMP1-003 lymphoblastoid cells, dead-cell protease fluorescence; series mostly up to 92.2 µM; further: nearly all actives have a fitted effect of over 70% in size
Outline: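 Dead-cell protease release, detected as bis-AAF-R110 fluorescence at 485/520 nm, was measured in LYMP1-003 cells after 16 h compound treatment at 37 C. AC50 values came from Hill-modeled qHTS curves normalized to DMSO (0%) and 15 uM tetraoctylammonium bromide (100%).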

Chain of Nuclear receptor subfamily 1 group I member 2 (Rattus norvegicus) (Q9R1A7 whole entry, looked up): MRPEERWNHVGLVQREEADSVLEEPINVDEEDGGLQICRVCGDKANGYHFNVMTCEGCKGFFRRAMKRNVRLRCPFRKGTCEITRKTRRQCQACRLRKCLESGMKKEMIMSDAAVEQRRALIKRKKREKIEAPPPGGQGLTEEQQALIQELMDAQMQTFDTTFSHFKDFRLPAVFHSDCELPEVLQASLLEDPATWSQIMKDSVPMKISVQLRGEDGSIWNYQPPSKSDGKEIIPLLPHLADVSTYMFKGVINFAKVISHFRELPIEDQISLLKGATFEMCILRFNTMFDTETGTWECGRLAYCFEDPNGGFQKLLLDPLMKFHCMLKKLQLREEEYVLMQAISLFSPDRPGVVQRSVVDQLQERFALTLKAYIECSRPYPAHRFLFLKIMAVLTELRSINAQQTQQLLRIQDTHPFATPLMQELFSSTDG
Chain of Peroxisome proliferator-activated receptor gamma (Homo sapiens) (P37231 whole entry, looked up): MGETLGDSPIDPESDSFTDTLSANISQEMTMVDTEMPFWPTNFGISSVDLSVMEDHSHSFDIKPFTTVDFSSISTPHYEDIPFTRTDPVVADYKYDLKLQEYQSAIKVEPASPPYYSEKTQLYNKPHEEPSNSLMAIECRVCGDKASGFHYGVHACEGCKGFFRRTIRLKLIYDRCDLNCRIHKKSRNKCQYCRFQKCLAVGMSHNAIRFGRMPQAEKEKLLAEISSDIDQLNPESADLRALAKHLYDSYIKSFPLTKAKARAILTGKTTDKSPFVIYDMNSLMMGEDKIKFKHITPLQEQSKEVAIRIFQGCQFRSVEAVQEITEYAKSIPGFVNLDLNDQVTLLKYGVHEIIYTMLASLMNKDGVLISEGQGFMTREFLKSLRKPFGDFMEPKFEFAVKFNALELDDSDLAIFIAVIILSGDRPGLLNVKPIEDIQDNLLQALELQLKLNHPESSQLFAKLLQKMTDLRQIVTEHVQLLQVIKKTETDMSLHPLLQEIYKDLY

ClP(Cl)(Cl)(Cl)Cl
inactive: Potency [1] > 92 µM | Potency [2] | Potency [3] | Potency [4] | outcome [5] | caspase-3 activation [6] 0.993% | outcome [7] | Potency [8] | Potency [9] | caspase-3 activation [10] -1.32% | outcome [11] | outcome [12] | outcome [13] | Potency [14] | outcome [15] | activation [16] -0.379% | max response [17] -14.3% | Potency [18] | max response [19] 0.805%

ClCCOCCCl
inactive: Potency [1] > 92 µM | Potency [2] | Potency [3] | Potency [4] | outcome [5] | outcome [7] | Potency [8] | Potency [9] | outcome [11] | outcome [12] | Potency [20] | outcome [13] | Potency [14] | outcome [15] | activation [16] -0.172% | max response [17] -0.0116% | Potency [18] | max response [19] -1.5%

C=CC(=O)OCC(CC)CCCC (stereo not given)
inactive: Potency [1] > 92 µM | Potency [2] | Potency [3] | outcome [5] | caspase-3 activation [6] -0.0566% | outcome [7] | Potency [9] | caspase-3 activation [10] 2.19% | outcome [11] | outcome [12] | Potency [20] | outcome [13] | Potency [14] | outcome [15] | activation [16] 2.67% and -0.331% | max response [17] 1.71% and -12.5% | Potency [18] | max response [19] -2.19% and -0.52%

Cc1ccc(N=C=O)cc1N=C=O
inactive: Potency [1] > 92 µM | Potency [2] | Potency [3] | outcome [5] | caspase-3 activation [6] 0.0584% | outcome [7] | Potency [9] | caspase-3 activation [10] 2% | outcome [11] | outcome [12] | Potency [20] | Potency [14] | outcome [15] | max response [17] -9.26% and -8.71% | max response [19] 5.64% and 2.33%

BrCCc1ccccc1
inactive: Potency [1] > 92 µM | Potency [2] | Potency [3] | Potency [4] | outcome [5] | caspase-3 activation [6] 1.89% | Potency [8] | Potency [9] | caspase-3 activation [10] 0.126% | outcome [11] | outcome [12] | Potency [20] | Potency [14] | outcome [15] | activation [16] -0.177% | max response [17] -1.44% | Potency [18] | max response [19] -6.29%

CC(C)(Cl)[N+](=O)[O-]
inactive: Potency [1] > 92 µM | Potency [2] | Potency [4] | outcome [5] | caspase-3 activation [6] 0.332% | outcome [7] | Potency [8] | Potency [9] | outcome [11] | outcome [12] | Potency [20] | outcome [13] | Potency [14] | outcome [15] | activation [16] -0.364% | max response [17] 8.03% | max response [19] 2.49%

Nc1ccc2ccccc2c1
inactive: Potency [1] > 92 µM | Potency [2] | Potency [4] | caspase-3 activation [6] 1.77% | outcome [7] | Potency [8] | Potency [9] | caspase-3 activation [10] 2.15% | outcome [11] | Potency [20] | outcome [13] | Potency [14] | outcome [15] | max response [17] 3.26% | Potency [18]
